Reference: PubChem BioAssay AID1159580 (chemical genetic matrix, 2015)
Values joined by “and” are separate entries in the source; they are usually repeats but may differ in a detail not shown here. Equal values may be shown once. The whole screen tested about 5,500 compounds, of which about 2,000 (36%) were called active. Another 18% or so got no clear call; they are omitted. Cut-off read from the data, not from the text of the source: active = normalized growth mostly below about 0.91 (no sharp cut-off); inconclusive = no clear call, values can overlap the other calls; inactive = mostly above about 0.92. The list shows a part of the results.

Assay: chemical genetic growth profiling, strain panel (AID 1159580);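 note: tested at 20 µM; growth read once vehicle control cultures reached saturation at 30 °C; 1 = growth at the plate median or of vehicle wells; lower values mean less growth of the strain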
Details: S. cerevisiae deletion strains, growth OD

Measured: normalized growth

Cn1c(=O)c2[nH]cnc2n(C)c1=O
inactive: locus YAL013W, strain DEP1, active compounds read low 0.996 | locus YAL021C, strain ccr4, active compounds read low 1.03 | locus YAL026C, strain drs2, active compounds read low 1.03 | locus YAL030W, strain snc1, active compounds read low 1.02 | locus YAL040C, strain CLN3, active compounds read low 0.999 | locus YBL061C, strain skt5, active compounds read low 1.02 | locus YBR009C, strain hhf1, active compounds read low 1 | locus YBR021W, strain FUR4, active compounds read low 0.968 | locus YBR023C, strain chs3, active compounds read low 1.04 | locus YBR171W, strain sec66, active compounds read low 1.04 | locus YBR229C, strain ROT2, active compounds read low 0.983 | locus YBR231C, strain swc5, active compounds read low 1.02 | locus YBR279W, strain paf1, active compounds read low 1.02 | locus YCL011C, strain gbp2, active compounds read low 1.02 | locus YCL016C, strain dcc1, active compounds read low 1.04 | locus YCL029C, strain bik1, active compounds read low 0.966 | locus YCL061C, strain MRC1 (second series), active compounds read low 1 | locus YCL069W, strain vba3, active compounds read low 1 | locus YCR088W, strain abp1, active compounds read low 1.02 | locus YDL005C, strain med2, active compounds read low 1.02 | locus YDL035C, strain GPR1, active compounds read low 0.996 | locus YDL040C, strain nat1, active compounds read low 1.02 | locus YDL074C, strain BRE1, active compounds read low 1.02 | locus YDL101C, strain DUN1, active compounds read low 0.985 | locus YDL134C, strain PPH21, active compounds read low 0.985 | locus YDL185W, strain tfp1, active compounds read low 0.979 | locus YDL192W, strain arf1, active compounds read low 0.964 | locus YDR001C, strain nth1, active compounds read low 1.01 | locus YDR069C, strain doa4, active compounds read low 1.02 | locus YDR101C, strain arx1, active compounds read low 0.975 | locus YDR137W, strain rgp1, active compounds read low 1.04 | locus YDR150W, strain NUM1, active compounds read low 0.99 | locus YDR159W, strain sac3, active compounds read low 0.982 | locus YDR162C, strain NBP2, active compounds read low 1.01 | locus YDR195W, strain ref2 1.01 | locus YDR297W, strain sur2, active compounds read low 1.03 | locus YDR318W, strain mcm21, active compounds read low 0.976 | locus YDR334W, strain swr1, active compounds read low 1.02 | locus YDR335W, strain msn5, active compounds read low 1.04 | locus YDR388W, active compounds read low 0.975 | locus YDR392W, strain spt3, active compounds read low 1.05 | locus YDR502C, strain sam2, active compounds read low 1 | locus YEL003W, strain gim4, active compounds read low 0.997 | locus YEL037C, strain rad23, active compounds read low 1.02 | locus YEL061C, strain CIN8 (second series), active compounds read low 1.02 | locus YEL061C, strain CIN8, active compounds read low 0.989 | locus YER002W, strain NOP16, active compounds read low 0.993 | locus YER015W, strain faa2, active compounds read low 1.02 | locus YER016W, strain bim1, active compounds read low 1.02 | locus YER110C, active compounds read low 0.978 | locus YER111C, strain swi4, active compounds read low 1 | locus YER155C, strain BEM2 (second series), active compounds read low 1.02 | locus YER155C, strain BEM2, active compounds read low 0.992 | locus YER167W, strain BCK2, active compounds read low 0.988 | locus YFR010W, strain ubp6, active compounds read low 0.99 | locus YGL078C, strain dbp3, active compounds read low 0.987 | locus YGL086W, strain mad1, active compounds read low 0.989 | locus YGL167C, strain pmr1, active compounds read low 1.02 | locus YGL173C, strain kem1, active compounds read low 1.02 | locus YGL227W, strain vid30, active compounds read low 1.01 | locus YGL240W, strain doc1, active compounds read low 1.02 | locus YGL248W, strain PDE1, active compounds read low 0.99 | locus YGL253W, strain hxk2, active compounds read low 1.03 | locus YGR078C, strain PAC10, active compounds read low 0.992 | locus YGR135W, strain pre9, active compounds read low 0.976 | locus YGR229C, strain SMI1, active compounds read low 1.03 | locus YGR252W, strain gcn5, active compounds read low 1.05 | locus YHR013C, strain ard1, active compounds read low 1.05 | locus YHR027C, strain rpn1, active compounds read low 1.02 | locus YHR030C, strain SLT2, active compounds read low 0.984 and 0.992 | locus YHR079C, strain IRE1 (second series), active compounds read low 0.965 | locus YHR079C, strain IRE1, active compounds read low 0.988 | locus YHR094C, strain hxt1, active compounds read low 0.985 | locus YHR129C, strain ARP1, active compounds read low 0.995 | locus YHR142W, strain chs7, active compounds read low 1.05 | locus YHR200W, strain rpn10, active compounds read low 0.979 | locus YIL066C, strain RNR3, active compounds read low 0.989 | locus YIL073C, strain SPO22, active compounds read low 0.94 | locus YIL125W, strain kgd1, active compounds read low 0.983 | locus YIR030C, strain dcg1, active compounds read low 0.97 | locus YJL092W, strain hpr5, active compounds read low 1.01 | locus YJL095W, strain BCK1 (second series), active compounds read low 1.03 | locus YJL095W, strain BCK1, active compounds read low 1.01 and 0.99 | locus YJL115W, strain asf1, active compounds read low 1.03 | locus YJL129C, strain trk1, active compounds read low 1.04 | locus YJL134W, strain LCB3, active compounds read low 0.989 | locus YJL154C, strain vps35, active compounds read low 1.01 | locus YJL164C, strain tpk1, active compounds read low 1.01 | locus YJL166W, strain qcr8, active compounds read low 1.02 | locus YJL168C, strain set2, active compounds read low 0.978 | locus YJL187C, strain SWE1 (second series), active compounds read low 0.984 | locus YJL187C, strain SWE1, active compounds read low 1 | locus YJR043C, strain POL32, active compounds read low 0.997
